Test results from PubChem BioAssay (Tox21).
Inconclusive results are not listed. Activity calls are given as the source filed them. Unless noted, the call rests on the fitted dose curve; in most records, active means well fitted curve in the direction sought with a large enough effect in the repeat runs; inconclusive means weak or mixed curves; inactive means no such curve, though single readings can be large; an effect the other way counts as inactive or inconclusive.

Legend:
[1] = target: Luciferin 4-monooxygenase (Photinus pyralis) (UniProt P08659); experiment: qHTS assay to identify small molecule inhibitors of firefly luciferase (AID 1224835); further: nearly all actives have a fitted effect of over 25% in size; further: potency means the concentration at half of the fitted maximal effect
Sequence of Luciferin 4-monooxygenase (Photinus pyralis) (P08659 whole entry, looked up): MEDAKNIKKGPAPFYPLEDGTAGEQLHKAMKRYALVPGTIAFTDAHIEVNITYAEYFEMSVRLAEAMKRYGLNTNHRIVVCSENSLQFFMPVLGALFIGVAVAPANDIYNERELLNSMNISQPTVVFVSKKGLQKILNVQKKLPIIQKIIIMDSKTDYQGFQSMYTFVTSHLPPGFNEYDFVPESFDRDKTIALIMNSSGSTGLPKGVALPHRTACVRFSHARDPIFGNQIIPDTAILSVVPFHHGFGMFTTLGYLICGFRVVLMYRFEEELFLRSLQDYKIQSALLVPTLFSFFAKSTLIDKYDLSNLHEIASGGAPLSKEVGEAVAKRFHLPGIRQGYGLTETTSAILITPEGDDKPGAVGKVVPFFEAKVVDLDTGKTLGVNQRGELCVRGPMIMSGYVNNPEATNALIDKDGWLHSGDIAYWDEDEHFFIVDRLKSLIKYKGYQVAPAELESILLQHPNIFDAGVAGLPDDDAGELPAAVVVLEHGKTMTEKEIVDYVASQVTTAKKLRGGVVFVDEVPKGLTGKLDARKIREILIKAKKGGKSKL
In short: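 Biochemical qHTS: compounds run as interplate titrations against purified firefly enzyme, with D-luciferin and ATP each at its KM concentration. Light output recorded by CCD imaging.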

[2] = qHTS assay to identify small molecule agonists of the constitutive androstane receptor (CAR) signaling pathway - cell viability counter screen (AID 1224836); further: nearly all actives have a fitted effect of over 45% in size; further: potency means the concentration at half of the fitted maximal effect
In short: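 Multiplexed viability check: HepG2-CYP2B6-hCAR cells, 15-point compound dosing, 0.75 uM PK11195 final, 23 h at 37 C, CellTiter-Fluor fluorescence.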

[3] = target: Nuclear receptor subfamily 1 group I member 3 (Homo sapiens) (UniProt Q14994); experiment: qHTS assay to identify small molecule antagonists of the constitutive androstane receptor (CAR) signaling pathway (AID 1224838);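 further: HepG2 cells stably expressing hCAR with CYP2B6 luciferase reporter stimulated by CITCO; nearly all actives have a fitted effect of over 40% in size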; further: potency means the concentration at half of the fitted maximal effect
Sequence of Nuclear receptor subfamily 1 group I member 3 (Homo sapiens) (Q14994 whole entry, looked up): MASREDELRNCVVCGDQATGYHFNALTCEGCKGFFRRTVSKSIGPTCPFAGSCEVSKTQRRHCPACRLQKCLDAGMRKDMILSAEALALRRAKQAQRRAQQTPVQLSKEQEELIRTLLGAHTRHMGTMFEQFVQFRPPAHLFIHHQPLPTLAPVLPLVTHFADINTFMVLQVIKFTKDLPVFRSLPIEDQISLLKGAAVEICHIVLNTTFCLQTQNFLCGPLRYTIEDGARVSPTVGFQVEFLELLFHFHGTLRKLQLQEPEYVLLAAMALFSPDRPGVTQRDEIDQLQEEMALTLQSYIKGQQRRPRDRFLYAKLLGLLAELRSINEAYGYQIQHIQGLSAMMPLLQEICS
In short: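 Reporter luminescence was quantified after 24 h exposure of hCAR/CYP2B6-2.2kb double-stable HepG2 cells to compounds at 15 concentrations in the presence of 50 nM CITCO final.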

[4] = target: Nuclear receptor subfamily 1 group I member 3 (Homo sapiens) (UniProt Q14994); experiment: qHTS assay to identify small molecule agonists of the constitutive androstane receptor (CAR) signaling pathway (AID 1224839); further: nearly all actives have a fitted effect of over 15% in size; further: potency means the concentration at half of the fitted maximal effect
In short: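 Using human hepatoma HepG2 cells engineered with hCAR and a CYP2B6-2.2kb reporter, 15-concentration compound series were incubated 24 h alongside PK11195 at 0.75 uM final, with luminescence quantified afterwards.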

[5] = qHTS assay to identify small molecule antagonists of the estrogen related receptor signaling pathway with the pleiotropic PPARgamma coactivator (PGC) from Tox21 10K library - cell viability counter screen (AID 1224840; active means well fitted cell-killing curve with a large enough effect in the repeat runs, not every such curve was filed as active; further: nearly all actives have a fitted effect of over 40% in size; further: potency means the concentration at half of the fitted maximal effect)
In short: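 Here the PGC/ERR cells serve as a cytotoxicity control: they are exposed to compounds for 17.5 hours at 37 C, and live-cell signal is quantified using CellTiter-Fluor fluorescence.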

[6] = qHTS assay to identify small molecule antagonists of the estrogen related receptor signaling pathway with the pleiotropic PPARgamma coactivator (PGC) from Tox21 10K library (AID 1224841; call rule not given here; further: actives are mostly falling curves and most rising ones were filed inactive; nearly all actives have a fitted effect of over 50% in size; further: potency means the concentration at half of the fitted maximal effect)
In short: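 Each well held 2,000 PGC/ERR cells, pre-incubated six hours (37 C, 5% CO2). Test substances in DMSO were added by pin tool and left for 18 h at 37 C before luciferase detection by One-Glo.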

[7] = qHTS assay to identify small molecule agonists of the estrogen related receptor signaling pathway with the pleiotropic PPARgamma coactivator (PGC) from Tox21 10K library (AID 1224842); further: nearly all actives have a fitted effect of over 15% in size
In short: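 PGC/ERR reporter cell line, 2,000 cells per well, incubated 6 h at 37 C before 23 nL compound in DMSO was added. After 18 h at 37 C, One-Glo luminescence read following 30 min at room temperature.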

[8] = target: Thyrotropin receptor (Homo sapiens) (UniProt P16473); experiment: qHTS assay to identify small molecule agonists of the thyroid stimulating hormone receptor (TSHR) signaling pathway (AID 1224843; calls by dose curve; further: nearly all actives have a fitted effect of over 45% in size; further: potency means the concentration at half of the fitted maximal effect)
Sequence of Thyrotropin receptor (Homo sapiens) (P16473 whole entry, looked up): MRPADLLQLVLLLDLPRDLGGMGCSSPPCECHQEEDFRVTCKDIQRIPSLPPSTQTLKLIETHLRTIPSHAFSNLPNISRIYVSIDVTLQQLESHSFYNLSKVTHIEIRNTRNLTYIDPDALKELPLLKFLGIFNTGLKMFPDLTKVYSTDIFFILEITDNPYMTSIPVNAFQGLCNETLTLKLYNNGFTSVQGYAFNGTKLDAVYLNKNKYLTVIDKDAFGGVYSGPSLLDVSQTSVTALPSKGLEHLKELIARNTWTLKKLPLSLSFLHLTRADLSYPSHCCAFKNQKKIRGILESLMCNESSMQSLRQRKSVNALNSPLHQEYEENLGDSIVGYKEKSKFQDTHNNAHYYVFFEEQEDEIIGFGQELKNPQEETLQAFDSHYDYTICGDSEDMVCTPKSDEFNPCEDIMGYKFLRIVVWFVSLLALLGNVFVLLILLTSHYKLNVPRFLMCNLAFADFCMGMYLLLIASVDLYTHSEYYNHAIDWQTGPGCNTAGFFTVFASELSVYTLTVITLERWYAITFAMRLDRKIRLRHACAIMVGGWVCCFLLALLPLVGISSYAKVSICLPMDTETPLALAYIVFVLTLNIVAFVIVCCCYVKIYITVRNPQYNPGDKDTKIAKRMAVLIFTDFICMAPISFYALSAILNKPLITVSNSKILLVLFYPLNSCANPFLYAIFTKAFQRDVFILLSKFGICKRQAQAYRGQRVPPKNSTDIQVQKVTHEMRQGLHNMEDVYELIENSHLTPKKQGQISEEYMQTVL
In short: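 TSHR-HEK293 cells in agonist mode, 30 min room-temperature step, then cAMP measured by competitive HTRF (cAMP-d2 with anti-cAMP cryptate) after 1 h at room temperature. Tested at 15 concentrations in triplicate.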

[9] = qHTS assay to identify small molecule agonists of the hypoxia (HIF-1) signaling pathway - cell viability counter screen (AID 1224844; calls by dose curve; further: nearly all actives have a fitted effect of over 50% in size; further: potency means the concentration at half of the fitted maximal effect)
In short: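 Multiplexed with the HRE beta-lactamase assay, this viability read used CellTiter-Glo luminescence (30 min, RT) on HRE-bla ME-180 cells treated 17 hrs with compounds in 0.5% dialyzed FBS medium.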

[10] = qHTS assay to identify small molecule antagonists of the constitutive androstane receptor (CAR) signaling pathway - cell viability counter screen (AID 1224837); further: nearly all actives have a fitted effect of over 45% in size; further: potency means the concentration at half of the fitted maximal effect
In short: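 Using CellTiter-Fluor, viability is scored in HepG2 cells stably carrying hCAR and a 2.2kb CYP2B6 reporter after 23 hr compound exposure across 15 concentrations, with CITCO present at 50 nM.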

Measured: Potency

CC(CO)(CO)C(=O)O
not listed: [8] | [9] | [10]
inactive: all other assays above

Cc1ccc2c(c1[N+](=O)[O-])C(=O)c1ccccc1C2=O
active: [2] 6.73 µM | [3] 0.673 µM
not listed: [7] | [10]
inactive: all other assays above

CC(=O)N[C@@H](Cc1ccc(O)cc1)C(=O)O
not listed: [9] | [10]
inactive: all other assays above

C1=CCC2CC=CC2C1 (stereo not given)
not listed: [3] | [4]
inactive: all other assays above

CC(=O)OC(C)C[N+](C)(C)C (stereo not given)
not listed: [8] | [10]
inactive: all other assays above

CC(=O)OCCC(C)CC(C)(C)C (stereo not given)
not listed: [3]
inactive: all other assays above

CC(C)(C)S
inactive: [1] | [2] | [10] | [5] | [6] | [7]

CC[C@H]1OC(=O)[C@H](C)[C@@H](O[C@H]2C[C@@](C)(OC)[C@@H](O)[C@H](C)O2)[C@H](C)[C@@H](O[C@@H]2O[C@H](C)C[C@H](N(C)C)[C@H]2O)[C@](C)(O)C[C@@H](C)/C(=N\OCOCCOC)[C@H](C)[C@@H](O)[C@]1(C)O
active: [2] 25.5 µM | [10] 14.3 µM
inactive: [1] | [5] | [6] | [7] | [8]

CCCCCCCC/C=C\CCCCCCCC(=O)OCCO
inactive: [1] | [2] | [10] | [5] | [8] | [9]

CCN(CC)CCOc1ccccc1C(=O)CCc1ccccc1
active: [4] 26.6 µM
not listed: [9] | [10]
inactive: all other assays above

CCCCCCC(O)CCOC(C)=O (stereo not given)
not listed: [3] | [4]
inactive: all other assays above

CC1=CC[C@@]23C[C@@H]1C(C)(C)[C@@H]2CC[C@H]3C
not listed: [3] | [6] | [7]
inactive: all other assays above

CC1CCC(C(C)CS)CC1S (stereo not given)
active: [9] 54.9 µM
not listed: [3] | [4] | [7]
inactive: all other assays above

CCCCCCCCCCCCCCCC(=O)OCC
inactive: [1] | [2] | [10] | [5] | [8]

CCCCCCCC(=O)Oc1c(Br)cc(C#N)cc1Br
active: [6] 43.1 µM
not listed: [9] | [10]
inactive: all other assays above

CC/C=C\C/C=C\C/C=C\CCCCCCCC(=O)OCC
inactive: [1] | [2] | [10] | [7] | [8]

CNCc1ccc(NC(=O)c2c[nH]c3c2C(=O)CCC3)cc1
active: [4] 1.72 µM
not listed: [10]
inactive: all other assays above

Oc1ccc2c(c1)Cc1ccccc1-2
active: [1] 31.7 µM | [4] 61.1 µM
not listed: [10]
inactive: all other assays above

CCCCOC(=O)CCCCC(=O)OCCCC
not listed: [3] | [4] | [8]
inactive: all other assays above

Cc1cc(CCC(=O)OCCOCCOCCOC(=O)CCc2cc(C)c(O)c(C(C)(C)C)c2)cc(C(C)(C)C)c1O
inactive: [1] | [2] | [3] | [4] | [5]
active: [8] 15 µM

COC(C)(C)OC
not listed: [3] | [4]
inactive: all other assays above

Cc1oc(=O)oc1COC(=O)[C@@H]1N2C(=O)[C@@H](NC(=O)[C@H](N)c3ccccc3)[C@H]2SC1(C)C
not listed: [3] | [4]
inactive: all other assays above

CCCCCCCC/C=C/C(=O)O
inactive: [1] | [2] | [10] | [5] | [9]

O=C(/C=C/c1ccc([N+](=O)[O-])cc1)c1ccccc1
active: [1] 1.13 µM | [2] 61.3 µM | [10] 68.7 µM | [5] 54.6 µM | [9] 24.6 µM
inactive: [8]

COc1ccc(-n2nc(C(F)F)cc2-c2ccc(S(C)=O)cc2)cc1 (stereo not given)
inactive: [1] | [2] | [10] | [5] | [8] | [9]

CC(C)(C)NCC(O)COc1cccc2c1C[C@H](O)[C@H](O)C2 (stereo not given in full)
inactive: [1] | [2] | [10] | [5] | [8] | [9]

CNc1c2c(nn1C)CCCC2
inactive: [1] | [2] | [10] | [5] | [8] | [9]

CN1CCCN(C(c2ccccc2)c2ccc(Cl)cc2)CC1 (stereo not given)
active: [2] 26.6 µM | [10] 29.8 µM | [5] 26.6 µM | [9] 21.3 µM
not listed: [3]
inactive: all other assays above

Nc1cccc2c(N)cccc12
inactive: [3]
active: [1] 39.9 µM | [2] 24.3 µM | [4] 24.3 µM

O=P(O)(O)Oc1ccccc1
inactive: [1] | [2] | [10] | [5] | [8]

CCC(CO)(CO)CO
inactive: [1] | [2] | [10] | [5] | [8] | [9]

CCOc1ncc(F)c(=O)[nH]1
inactive: [1] | [2] | [10] | [5] | [8] | [9]

CC(CN(CCN(CC(C)OCCO)CC(C)OCCO)CC(C)OCCO)OCCO (stereo not given)
inactive: [1] | [2] | [10] | [5] | [8]

O=C(Nc1ccc(C(=O)O)c(O)c1)c1ccccc1
active: [1] 27.5 µM
not listed: [2] | [6] | [7]
inactive: all other assays above

CC(C)C1CCC(C(=O)N[C@H](Cc2ccccc2)C(=O)O)CC1 (stereo not given in full)
inactive: [1] | [2] | [5] | [8] | [9]

CSCC[C@H](NC(=O)[C@H](Cc1c[nH]c2ccccc12)NC(=O)CCNC(=O)OC(C)(C)C)C(=O)N[C@@H](CC(=O)O)C(=O)N[C@@H](Cc1ccccc1)C(N)=O
not listed: [6] | [7] | [10]
inactive: all other assays above

COc1cc(NS(=O)(=O)c2ccc(N)cc2)nc(C)n1
not listed: [2]
inactive: all other assays above

c1ccc(CNc2ncnc3c2ncn3C2CCCCO2)cc1 (stereo not given)
inactive: [10] | [3] | [5] | [9]
active: [1] 39.9 µM | [4] 9.69 µM
